According to PubChem BioAssay (NCATS):
Inconclusive results are not listed. Values without a mark were called inactive. Calls of active or inactive are those of the source. Calls come from the whole dose curve; as a rule, active = well fitted inhibition curve with a large enough effect; inconclusive = small, poorly fitted or top-dose-only effect; inactive = flat fitted curve, though single readings scatter.

Test: qHTS to identify inhibitors of the type 1 interferon - major histocompatibility complex class I in skeletal muscle: primary screen against the NCATS LOPAC collection (AID 1347405);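 note: human myoblasts with HiBiT tag on endogenous HLA-B stimulated by IFN-beta; lytic HiBiT luminescence reporting HLA-B protein level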
Details: iHSKM muscle cells, IFN-b-induced MHC-I HiBiT luminescence, 24 h; series mostly up to 45.9 µM; activity change, negative = inhibition: at the top concentration
In short: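 HLA-B HiBiT myoblasts, IFN-b 4 ng/ml, dexamethasone-free medium; compounds 7-pt 1:4.3 titration, top 46 uM final; 24 h at 37 C; Nano-Glo HiBiT lytic reagent, 10 min RT, luminescence.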
% is set by controls: 0 for no effect and ±100 for the full control effect; potency is the fitted concentration of half-maximal effect.

| Compound | activity change, negative = inhibition [%] | Potency |
| --- | --- | --- |
| COc1ccc(CCn2nnnc2C2(c3ccc(C)cc3)CC2)cc1 | -5.83 |  |
| CC(C)(C)c1cc(/C=C(\C#N)C(N)=S)cc(C(C)(C)C)c1O | -17.9 |  |
| C[N+](C)(C)CC=O | 0.89 |  |
| CCCCCCC/C=C\CCCCCCCCC(=O)O | -6 |  |
| CCCCCCN(CCCCCC)C(=O)Cc1c(-c2ccc(F)cc2)[nH]c2ccccc12 | -27.6 |  |
| COc1ccccc1N1CCN(CCCCN2C(=O)c3ccccc3C2=O)CC1 | 3.81 |  |
| C=C1C[C@@]23CC[C@H]4[C@@](C)(CCC[C@@]4(C)C(=O)O)[C@@H]2CC[C@]1(O)C3 | 2.87 |  |
| N[C@H](C(=O)O)[C@H](Cc1ccccc1)C(=O)O | -1.68 |  |
| NC(=O)CNCCC(c1ccccc1)c1ccccc1 | -12.8 |  |
| CC(=O)O[C@H]1CC2(C)[C@@H](C[C@@H](O)[C@H]3[C@@]4(C)CC[C@@H](O)[C@@H](C)[C@@H]4CC[C@@]32C)C1=C(CCC=C(C)C)C(=O)O (some centres not stated) | -11.9 |  |
| NC[C@@H]1O[C@H](c2ccccc2)Cc2c1ccc(O)c2O | -7.05 |  |
| Nc1ccc(-c2ccc3ccccc3n2)cc1 | -16.2 |  |
| COc1ccccc1N1CCN(CCN(C(=O)c2ccc(F)cc2)c2ccccn2)CC1 | -4.07 |  |
| COc1ccc(-c2cc3ncc(C)n3c(Nc3ncccc3C(N)=O)n2)cc1OC |  | 3.16 µM (active) |
| C[C@@H](NCCc1ccc(O)cc1)[C@@H](O)c1ccc(O)cc1 | -14.1 |  |
| CC(C)[C@@H]1CC[C@@H](C)C[C@@H]1P(=O)(c1ccccc1)c1ccccc1 | -24.9 |  |
| CC(=O)O[C@H]1Cc2ccccc2N(C(N)=O)c2ccccc21 | 2.62 |  |
